Data published in PubChem BioAssay (Tox21).
Inconclusive results are not listed. A call without a number means that no potency is given here. A number with no mark means an inactive call. Calls of active or inactive are those of the source. Calls follow the shape of the dose curve; as a rule, active = well fitted cell-killing curve with a large enough effect in the repeat runs; inconclusive = weak or mixed curves, or effect the other way; inactive = flat fitted curve, though single readings scatter.

What was measured:
[1] = cAMP Responsive Elements (CRE) small molecule antagonists, cell-based qHTS assay: qHTS cell viability counter screen (AID 2060913); also: nearly all actives have a fitted effect of over 40% in size
Summary of the method: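 CRE-bla HEK293T cells were seeded in assay medium with 10% dialyzed FBS, incubated 18 hrs at 37 C, then exposed to compounds plus 0.25 uM final NKH477 for 3 hrs. Viability was read by CellTiter-Glo luminescence after 30 min, in the same wells.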

[2] = cAMP Responsive Elements (CRE) small molecule agonists, cell-based qHTS assay: qHTS cell viability counter screen (AID 2060914);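 also: viability read after 3 h of compound exposure; nearly all actives have a fitted effect of over 50% in size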
Summary of the method: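 CRE-bla HEK 293T cells, plated 18 h at 37 °C, were exposed to compounds for 3 h at 37 °C/5% CO2. Viability was then measured in the same wells by CellTiter-Glo luminescence after 30 min at room temperature.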

SMILES | Potency [1] | Potency [2] | viability change, negative = cytotoxic [1] | activity change, negative = cytotoxicity [2]
Cc1c[nH]c(=S)[nH]c1=O | inactive | inactive | – | –
CCN1CCCC1CNC(=O)c1cc(S(=O)(=O)CC)c(N)cc1OC (stereo unspecified) | inactive | inactive | – | –
Cc1ccc(C(C)NC(=O)[C@@H](NC(=O)OC(C)C)C(C)C)cc1 (stereo partly specified) | inactive | inactive | – | –
NCCCN1CCOCC1 | inactive | inactive | – | –
CCCCCCCCCCCCCCCCCBr | – | – | 1.85% [at 18.9 µM] | 1.37% [at 18.9 µM]
C=CC(C)(O)CCCC(C)CCCC(C)CCCC(C)C (stereo unspecified) | inactive | inactive | – | –
CC1(C)CC(O)CC(C)(C)N1 | inactive | inactive | – | –
O=c1[nH]cnc2ccccc12 | inactive | inactive | – | –
Cc1[nH]c(C)c(Cl)c(=O)c1Cl | – | – | 2.74% [at 18.9 µM] | 4.19% [at 18.9 µM]
CCCCN1C(=O)[C@@H]([C@H](O)C2CCCCC2)NC(=O)C12CCN(Cc1ccc(Oc3ccc(C(=O)O)cc3)cc1)CC2 | inactive | inactive | – | –
CCCCCCCCCCO | inactive | inactive | – | –
CCOc1ccccc1O[C@H](c1ccccc1)[C@H]1CNCCO1 | inactive | inactive | – | –
O=S(=O)(O)CC(O)CCl (stereo unspecified) | inactive | inactive | – | –
O=C(O)CCCCCCCCCCCBr | inactive | inactive | – | –
Clc1nnc(Cl)c2ccccc12 | inactive | inactive | – | –
OCCc1ccncc1 | inactive | inactive | – | –
Cn1cc(C(=O)[C@@H]2CCc3nc[nH]c3C2)c2ccccc21 | inactive | inactive | – | –
C=CCCCCCCCCCCCCCC | – | – | -1.45% [at 18.9 µM] | -8.5% [at 18.9 µM]
